From PubChem
Hits are enriched below; roughly 1.7% of the tested compounds scored in any of these assays.
KCNH2 3.1 inh = KCNH2 3.1 (human) potassium channel inhibition; AID 720553; hit rate 0.95% among 340,000; U2OS KCNH2 3.1, thallium flux FluxOr; active compounds read low; activity change, % (tested at about 1.8 µM);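 active = maximum activity change below -70%; inconclusive = maximum activity change from -70% to -50%; inactive = maximum activity change above -50%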;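 note: thallium influx rate constant from kinetic fluorescence after stimulation buffer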
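We transduce U2OS cells with the mutant 3.1 virus, culture them overnight, load FluxOr with Red40 quencher for 45 min, then add stimulation buffer and read kinetically for 2 min to derive a normalized rate constant.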
FBPA coupling cs = coupling enzyme interference in Giardia aldolase counter-screen; coupling enzyme system counterscreen, AmpLite Red fluorescence; activity change, negative = inhibition, % at 58.2 µM, hits read low; hit rate 0.67% among 290,000; in the data active = activity change below about -30%
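Counterscreen of the coupled detection system alone, without aldolase: glyceraldehyde-3-phosphate coupling enzymes plus AmpLite Red readout. Compounds at 57.5 uM final, 10 min RT preincubation, 20 min RT reaction, fluorescence 525/598 nm.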
USP1-UAF1 inh = blocks the human USP1/UAF1 deubiquitinase complex; O94782; recombinant USP1/UAF1, Ub-Rhodamine cleavage fluorescence; Potency, µM (series often up to 57.1 µM), inactives show top-dose activity change, negative = inhibition, most hits filed as inhibitors; hit rate 0.23% among 390,000; AID 743255; active = well fitted inhibition curve with a large enough effect; inconclusive = small, poorly fitted or top-dose-only effect; inactive = no such curve, though single readings can be large or run the other way; note: potency is the fitted concentration of half-maximal effect; nearly all actives have a fitted effect of over 60% in size
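USP1/UAF1 complex at 1 nM was preincubated with compound for 15 min at room temperature, then Ub-Rho substrate (150nM final) was added. Fluorescence (480/540 nm) was read kinetically, 6 reads every 60 seconds.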
Giardia kill = Giardia lamblia killing. Giardia lamblia trophozoite viability. activity change, % at 7.66 µM, hits read low. hit rate 0.15% among 340,000. AID 540267; in the data active = activity change below about -80%; inconclusive = between about -30% and that limit;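 note: parasites exposed to compound for two days anaerobically before the ATP read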
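Giardia lamblia trophozoites (100 cells/well) were incubated with compounds for 48 h at 37 deg C under anaerobic conditions. Viability was read as ATP content by one-step luminescence after 15-30 min at room temperature.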
KCNH2 WT inh = blocks the wildtype human KCNH2 potassium channel; Q12809; U2OS, BacMam KCNH2, thallium flux FluxOr; active compounds read low; activity change, % at 1.84 µM; hit rate 0.37% among 340,000; AID 720551;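 active = maximum activity change below -70%; inconclusive = maximum activity change between -70% and -50%; inactive = maximum activity change above -50%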
Target sequence (Q12809 whole entry, looked up): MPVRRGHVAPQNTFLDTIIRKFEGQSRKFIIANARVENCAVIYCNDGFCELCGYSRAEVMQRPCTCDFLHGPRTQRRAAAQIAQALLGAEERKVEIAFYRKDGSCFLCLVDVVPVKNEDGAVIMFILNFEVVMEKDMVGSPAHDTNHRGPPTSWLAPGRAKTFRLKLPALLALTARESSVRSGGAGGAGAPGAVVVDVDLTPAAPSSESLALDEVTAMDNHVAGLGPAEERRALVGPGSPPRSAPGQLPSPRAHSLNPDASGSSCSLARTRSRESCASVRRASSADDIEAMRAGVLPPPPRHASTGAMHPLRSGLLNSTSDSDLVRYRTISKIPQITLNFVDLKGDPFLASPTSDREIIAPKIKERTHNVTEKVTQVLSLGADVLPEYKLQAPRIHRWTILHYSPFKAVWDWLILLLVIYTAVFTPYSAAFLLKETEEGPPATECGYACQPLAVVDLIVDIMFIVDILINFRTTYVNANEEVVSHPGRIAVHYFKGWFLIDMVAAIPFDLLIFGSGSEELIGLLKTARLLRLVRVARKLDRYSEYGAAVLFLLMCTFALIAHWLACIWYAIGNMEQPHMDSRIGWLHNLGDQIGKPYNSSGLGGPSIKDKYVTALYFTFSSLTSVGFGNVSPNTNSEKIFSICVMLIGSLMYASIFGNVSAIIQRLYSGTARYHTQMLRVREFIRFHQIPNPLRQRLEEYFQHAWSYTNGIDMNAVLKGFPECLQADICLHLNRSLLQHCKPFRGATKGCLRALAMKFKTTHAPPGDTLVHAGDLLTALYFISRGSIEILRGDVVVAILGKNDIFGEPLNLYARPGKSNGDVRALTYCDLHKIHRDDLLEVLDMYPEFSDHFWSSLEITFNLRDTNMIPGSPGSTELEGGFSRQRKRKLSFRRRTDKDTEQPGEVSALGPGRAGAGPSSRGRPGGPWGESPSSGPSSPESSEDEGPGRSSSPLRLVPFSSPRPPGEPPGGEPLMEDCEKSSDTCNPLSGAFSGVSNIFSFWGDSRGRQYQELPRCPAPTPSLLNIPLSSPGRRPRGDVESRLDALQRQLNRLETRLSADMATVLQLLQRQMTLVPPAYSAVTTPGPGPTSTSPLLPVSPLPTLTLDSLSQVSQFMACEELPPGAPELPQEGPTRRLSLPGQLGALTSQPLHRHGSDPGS
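U2OS cells transduced with wild-type KCNH2 virus are loaded with FluxOr dye for 45 min, and thallium flux is measured in kinetic reads before and after stimulation buffer. Rate constants are normalized to DMSO controls.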
Starred values were filed as active, the others as inactive; ? = inconclusive; . = not tested or not shown. % is set by controls: 0 for no effect and ±100 for the full control effect.

SMILES	KCNH2 3.1 inh	FBPA coupling cs	USP1-UAF1 inh	Giardia kill	KCNH2 WT inh
O=C(NCCC1=CCCCC1)c1ccc2c(c1)N(Cc1ccccc1)C(=O)c1ccccc1S2(=O)=O	.	.	12.7%	.	.
CCCOc1c(Cl)cc(C(=O)N(Cc2cccc(OC)c2)C2CCS(=O)(=O)C2)cc1Cl (configuration not stated)	.	.	-14.1%	.	.
O=C(C1=C(c2ccccc2)C(=O)c2ccccc2C1=O)c1ccccc1	0.5	-62.2*	?	?	-4.0
CCOc1ccccc1NC(=O)CSc1cc(=O)n(CC)c2ccccc12	.	.	41.9%	.	.
CCc1nn(CC(=O)NCc2ccccc2)c(=O)c2cccn12	.	.	-10.6%	.	.
Cc1cccc(N2C(=O)C(O)=C(C(=O)c3cccs3)C2c2ccc(F)cc2)n1 (configuration not stated)	-21.3	1.0	-18.1%	-4.1	-226.8*
CSC1=NSC2=NC(=O)/C(=C/c3coc4ccccc4c3=O)C(=N)N12	-1.1	4.5	25.1µM*	-0.1	25.3
Cc1ccc(NS(=O)(=O)c2ccc(C)c(NC(=O)c3ccc(S(=O)(=O)N4CCCCCC4)cc3)c2)c(C)c1	1.0	.	-23.0%	.	-4.9
COc1cccc(C2=CC(c3ccc(N(C)C)cc3)n3ncnc3N2)c1 (configuration not stated)	.	-34.7*	.	.	.
Nc1ccc(N2CCN(c3ccc(F)cc3)CC2)cc1	-13.0	0.4	-21.5%	6.6	-2.2
COc1ccc(NC(=O)c2ncoc2-c2ccco2)cc1Cl	.	.	5.1%	.	.
OC(CNCc1ccco1)Cn1c2ccc(Br)cc2c2cc(Br)ccc21 (configuration not stated)	-100.2*	1.5	?	-3.3	-97.9*
OCC1(CCc2ccccc2)CCN(Cc2ccccc2Cl)CC1	-79.8*	1.9	-22.0%	8.4	29.9
O=C(Nc1ccc([N+](=O)[O-])cn1)c1cc(-c2cccc(Cl)c2)nc2ccccc12	?	-2.1	-7.1%	-27.5	?
CSc1ccc(CN(C)CC(=O)Nc2ccccc2C(=O)NC2CC2)cc1	1.5	.	-10.1%	6.4	1.3
CN=c1scc(C)n1/N=C/c1cc(Br)c(O)c(OC)c1	-6.0	-2.3	-9.4%	-13.7	3.1
Cc1ccc2oc(-c3ccccc3C(=O)O)cc(=O)c2c1	1.1	4.9	-2.8%	-16.9	0.3
CCOC(=O)C(CC)/C(C)=N/NC(=O)c1ccccc1[N+](=O)[O-] (configuration not stated)	13.9	2.2	-10.9%	2.7	-4.5
Cc1ccc(/C=N/Nc2ccnc3cc(Cl)ccc23)c(C)c1	-41.1	-3.2	-24.6%	-87.9*	8.9
O=C(CN1CCN(S(=O)(=O)c2ccccc2)CC1)Nc1ccccc1C(=O)NC1CC1	?	.	-1.5%	-9.2	1.8
COc1ccc2nc3oc(C(=O)N(C)c4ccc(Cl)cc4)cc3cc2c1	.	.	-21.4%	.	.
O=C(Nc1ccccc1N1CCOCC1)c1ccc([N+](=O)[O-])o1	-10.6	.	-11.4%	-91.8*	3.5
Cc1nc(NC(=O)CSc2nnc(C3CC3)n2C)sc1C	7.4	-1.8	-16.6%	-8.6	-253.6*
N#C/C(=C/c1cn(-c2ccccc2)nc1-c1cccc(OCc2ccc(F)cc2)c1)C(=O)NCCCn1ccnc1	-92.5*	-3.6	-1.3%	-8.8	-25.3
Cc1[nH][nH]c(=O)c1C(c1ccc(-c2ccccc2C(=O)O)o1)c1c(C)[nH][nH]c1=O	9.9	-47.3*	?	1.7	7.5
SMILES	KCNH2 3.1 inh	FBPA coupling cs	USP1-UAF1 inh	Giardia kill	KCNH2 WT inh
CC[C@]12CCCN3CCc4c(n(c5ccccc45)[C@@](O)(C(=O)OC)C1)[C@@H]32	-103.1*	.	-17.6%	-4.0	-15.0
O=C(Nc1ccnn1C1CCN(C/C=C/c2ccccc2)CC1)c1ccccc1Cl	-106.9*	.	-18.8%	0.2	-107.4*
CCOc1ccc(-n2c(=S)sc3c(=O)n(-c4ccc(F)cc4)c(SCC(=O)O)nc32)cc1	-0.4	3.6	-20.4%	6.3	-238.6*
CCN(C(=O)Cn1cc(C(=O)c2ccc(F)cc2)c(=O)c2ccc(C)nc21)c1cccc(C)c1	.	.	-14.4%	.	.
COc1cccc(-c2nc(S(=O)(=O)c3ccc(C)cc3)c(N3CCCCC3)o2)c1	.	.	8.5%	.	.
CC1(C)C2CCC1(CS(=O)(=O)N1CCOCC1)C(=O)C2 (configuration not stated)	-70.1*	0.2	-12.8%	7.8	6.9
[O-][n+]1c2ccccc2c2n1CCN=C2c1ccc(Cl)cc1	-2.2	.	-28.7%	-84.1*	1.1
Cc1cc(C(F)F)n2nc(C(=O)Nc3cc(Cl)ccc3C)nc2n1	.	.	-30.0%	.	.
Cc1nc(SCC(=O)OCc2ccccc2)c(C#N)c(-c2ccccc2)c1C(=O)Nc1ccccc1	-1.6	0.5	?	-4.1	-2.1
COc1ccc(CN2CCC(CO)(CCOc3ccccc3)CC2)cc1C	-124.8*	2.4	-13.3%	24.6	-13.4
Cc1ccccc1N1CCN(CCCN2C(=O)CC(=C(c3ccccc3)c3ccccc3)C2=O)CC1	-45.6	-0.4	-2.4%	-8.6	-37.8
O=C(NCc1ccc(Cl)cc1)c1cnc2sc(N3CCCCCC3)nn2c1=O	.	.	-15.6%	.	.
COC(=O)C1=C(C(=O)OC)[C@@H]2N(C)c3ccc(OC)cc3[C@@]23C[C@@H](C(=O)OC)N(S(=O)(=O)c2ccc(C(F)(F)F)cc2)C3=N1	.	0.4	.	.	.
Cc1ccc(OCCn2c(-c3ccc(Br)cc3)nc3ccccc3c2=O)cc1C	.	.	-16.9%	.	.
CC1CC(C)CN(CC(=O)Nc2ccc3c(c2)OCCO3)C1 (configuration not stated)	-139.0*	-1.8	-10.1%	15.8	-112.9*
Cn1c(SCC(=O)Nc2ccccc2Oc2ccccc2)nnc1C1CC1	0.5	.	-20.6%	-15.6	-110.0*
COc1ccc(NC(=O)CCn2cccc2)cc1	-78.5*	-0.1	-0.2%	7.0	-9.2
COC(=O)c1c(NC(=O)/C=C/c2ccc3c(c2)OCO3)sc(C)c1C	-5.2	3.2	-11.4%	-15.4	-72.0*
Cc1c(C(=O)OCC(=O)N2CCN(c3ccccc3)CC2)oc2ccccc12	-11.2	.	?	5.3	-1.1
O=C(CN1C2=NCCCN2c2ccccc21)c1ccc(Br)s1	-85.6*	1.8	-6.4%	-29.8	14.9
O=C(CCc1c[nH]c2ccccc12)OCC(=O)c1ccccc1	-5.2	.	-5.1%	.	-12.4
O=C(NCCCO)Nc1ccc2nc(-c3ccco3)c(-c3ccco3)nc2c1	.	-42.7*	.	.	.
CCCOc1cc2c(C#N)c(N3CCCC3)nc(N)c2c(N)n1	11.3	.	28.2µM*	25.2	3.6
Cc1ccc(Nc2cc(=O)n(C)c(=O)[nH]2)cc1C	25.6	.	?	.	-6.4
COc1ccc(C[C@H]2CN3C(=NC[C@@H]3Cc3ccccc3)N2CCNC(=O)CCC2CCCCC2)cc1	?	2.3	-7.6%	24.5	-144.5*
c1ccc2sc(N3CCN(Cc4ccc5c(c4)OCO5)CC3)nc2c1	.	1.2	.	.	.
Cc1cc(C)cc(NC(=O)CSCc2cc(=O)c3cc(Cl)ccc3[nH]2)c1	.	.	-26.5%	.	.
